Bioassay records deposited in PubChem by National Center for Advancing Translational Sciences (NCATS).
FLuc inh – firefly luciferase inhibition; purified firefly luciferase, luminescence, 8 min; P08659; 72,000 tested, 2.2% active; AID 411; Potency, µM (series often up to 57.1 µM), without a hit: top-dose activity change, negative = inhibition, usual class: inhibitors; note: % is set by controls: 0 for no effect and ±100 for the full control effect; nearly all actives have a fitted effect of over 40% in size
Target sequence (P08659 whole entry, looked up): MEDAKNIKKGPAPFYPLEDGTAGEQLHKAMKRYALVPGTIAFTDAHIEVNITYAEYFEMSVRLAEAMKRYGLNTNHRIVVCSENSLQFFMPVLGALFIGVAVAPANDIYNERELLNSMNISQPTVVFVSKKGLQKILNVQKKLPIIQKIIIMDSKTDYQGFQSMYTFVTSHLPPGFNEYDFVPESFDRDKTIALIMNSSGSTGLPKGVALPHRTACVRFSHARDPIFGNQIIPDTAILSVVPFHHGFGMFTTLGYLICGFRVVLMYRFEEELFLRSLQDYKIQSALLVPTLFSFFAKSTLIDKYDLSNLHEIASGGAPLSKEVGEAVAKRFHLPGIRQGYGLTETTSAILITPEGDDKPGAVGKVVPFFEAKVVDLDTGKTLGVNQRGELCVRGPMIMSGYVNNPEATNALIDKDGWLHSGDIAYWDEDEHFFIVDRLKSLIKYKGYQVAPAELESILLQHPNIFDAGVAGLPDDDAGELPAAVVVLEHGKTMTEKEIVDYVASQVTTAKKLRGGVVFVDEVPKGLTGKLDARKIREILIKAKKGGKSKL
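Substrate buffer containing 10 uM ATP (pH 7.2 imidazole, Mg2+, KCl, detergent, BSA) is dispensed, compound pinned in, then luciferase/luciferin detector mix added. After 8 min at ambient temperature, light output is measured.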
Peg3 imprint – induces erasure of genomic imprints in mouse ES cells. Potency, µM (top dose mostly 60.7 µM), without a hit: at the highest dose activity change, positive = activation, actives largely listed as activators. 110,000 tested, 0.02% active. mouse ES Peg3-LacZ reporter, beta-gal luminescence, 40 h. AID 1948
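Imprint erasure is scored as LacZ activity from the silenced maternal Peg3 allele in feeder-free female ES cells cultured 40 h with LIF. Luminescence is normalized to in-plate negative controls and fitted to the Hill equation.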
p53ts 39C kill – cytotoxicity in p53ts cells at nonpermissive temperature; 130,000 tested, 1.5% active; H1299-p53A138V viability at 39C, ATP luminescence, 24 h; Potency, µM (top dose mostly 46.1 µM), inactives show at the highest dose activity change, negative = cell killing, usual class: cytotoxic; note: % is set by controls: 0 for no effect and ±100 for the full control effect; nearly all actives have a fitted effect of over 55% in size
IkB sig inh – inhibitors of IkB signaling in ABC-DLBCL cells | ABC-DLBCL IkBa-CBG/CBR dual luciferase ratio, 4 h; response scale: scaled: untreated 0%, proteasome inhibitor 100% | Potency, µM (highest dose often 57.1 µM), for inactives: at the highest dose IkBa stabilization activation | 110,000 tested, 0.04% active; active = well fitted curve in the direction sought with a large enough effect in the signal ratio, not every such curve was filed as active; inconclusive = small, poorly fitted or top-dose-only effect, or a change in a side signal; the % refers to the signal ratio;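 note: the direction sought is a rising ratio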
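Curves were fitted separately to fusion (green), unfused (red) and ratio luminescence, then classed by r2, magnitude and activity. Cells: OCI-Ly3, 4 h compound plus doxycycline at 37C; 10 uM MG-132 defined full response.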
p53ts 32C tox – cytotoxicity in p53ts cells at permissive temperature; 130,000 tested, 0.93% active; Potency, µM (series often up to 46.1 µM), without a hit: at the highest dose activity change, negative = cytotoxicity, actives largely listed as cytotoxic; H1299-p53A138V at 32C, ATP luminescence viability, 24 h;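 note: 0% = DMSO and -100% = full killing by reference compound; nearly all actives have a fitted effect of over 55% in size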
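Cells: H1299 p53ts (A138V), 600/well, pre-incubated 16–30 h at 37C. Cpd up to 46 uM, 24 h, 32C. Readout: ATPlite luminescence, 20 min RT. Normalization: DMSO vs tamoxifen 100 uM. AC50 by Hill equation.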
* = called active by the depositor; ! = repeats disagree; [ ] = dose if it differs, or a comment. Most compounds without a hit are left out; they make up all but 2.4% or so of the library. Unless noted, calls come from the whole dose curve; as a rule, active = well fitted curve in the direction sought with a large enough effect; inconclusive = small, poorly fitted or top-dose-only effect, or another doubt; inactive = no such curve, though single readings can be large; an effect the other way counts as inactive or inconclusive. Potency is the fitted concentration of half-maximal effect.

Results for CNc1ccc2oc(C[C@H]3O[C@]4(CC[C@H]3C)O[C@H]([C@H](C)C(=O)c3ccc[nH]3)[C@H](C)C[C@H]4C)nc2c1C(=O)O ?
FLuc inh: 0%; Peg3 imprint: -28%; p53ts 39C kill: 3.2µM*; IkB sig inh: inconclusive; p53ts 32C tox: 4µM*

Results for CCOC(=O)c1ccc(N2C(=O)c3n[nH]c(-c4cccs4)c3C2c2ccc(C(C)(C)C)cc2)cc1 (centres undefined) ?
Peg3 imprint: -16%[10.9 µM]; p53ts 39C kill: 16µM*; IkB sig inh: inconclusive; p53ts 32C tox: inconclusive

How did COc1cc2c(cc1OC)[C@@]13CCN4C=C5CCO[C@H]6CC(=O)N2[C@@H]1C6[C@H]5C[C@H]43 (some centres undefined) do in these assays?
Peg3 imprint: 10%[10.9 µM]

What do the screens show for `CN1C[C@@H](CNC(=O)OCc2ccccc2)C[C@H]2c3cccc4c3c(cn4C)C[C@@H]21`?
FLuc inh: -1%; IkB sig inh: -7%

Results for N[C@H](Cc1c[nH]c2ccccc12)P(=O)(O)O ?
FLuc inh: 1%[11.4 µM]; Peg3 imprint: 0.63µM*; p53ts 39C kill: 3%[9.22 µM]; IkB sig inh: 0%[11.4 µM]; p53ts 32C tox: -1%[9.22 µM]

Results for O=C(O)CN1CCN(CC(=O)O)CC(=O)[O][Hg][O]C(=O)C1 ?
FLuc inh: -11%[11.4 µM]; Peg3 imprint: -69%[10.9 µM]; p53ts 39C kill: -26%[9.22 µM]; IkB sig inh: 4µM*; p53ts 32C tox: -26%[9.22 µM]

What do the screens show for `COc1cc2c(cc1OC)-c1c(O)c(OC)cc3c1[C@H](C2)N(C)CC3`?
Peg3 imprint: -13%; p53ts 39C kill: inconclusive; p53ts 32C tox: 32µM*

What do the screens show for `CCCCCn1c(N)c(C(=O)NCCN2CCOCC2)c2nc3ccccc3nc21`?
FLuc inh: -9%; Peg3 imprint: -20%; p53ts 39C kill: -1%; IkB sig inh: inconclusive; p53ts 32C tox: 4%

How did C[C@]12CC[C@H](O)C[C@@H]1CC[C@H]1[C@H]2CC[C@]2(C)[C@H](C(=O)CO)CC[C@@H]12 do in these assays?
FLuc inh: -7%; p53ts 39C kill: 8%; IkB sig inh: 3%; p53ts 32C tox: -11%

Results for CC(=O)OC1C[C@H](O[C@@H]2C(O)C[C@H](O[C@@H]3C(O)C[C@@H](OC4CC[C@]5(C)C(CCC6C5CC(O)[C@@]5(C)C(C7=CC(=O)OC7)CC[C@@]65O)C4)OC3C)OC2C)O[C@H](C)[C@H]1O[C@H]1OC(CO)C(O)C(O)C1O (some centres undefined) ?
Peg3 imprint: 1%; p53ts 39C kill: inconclusive; p53ts 32C tox: -28%

What do the screens show for `CCCC[N+]1(C)[C@@H]2CC(OC(=O)[C@@H](CO)c3ccccc3)C[C@H]1[C@H]1O[C@H]12` (some centres undefined)?
FLuc inh: 0%; p53ts 39C kill: 3%; IkB sig inh: 5%; p53ts 32C tox: -5%

Results for N#C/C(=C\c1ccc(O)c(O)c1)C(N)=S ?
FLuc inh: 25µM*!; Peg3 imprint: -38%; p53ts 39C kill: inconclusive; IkB sig inh: inconclusive; p53ts 32C tox: -20%

How did C=CCN1CC[C@@]23CCCC[C@@H]2[C@@H]1Cc1ccc(O)cc13 do in these assays?
FLuc inh: 0%; p53ts 39C kill: -10%; IkB sig inh: 3%; p53ts 32C tox: 3%

Results for Cc1cccn2c(=O)cc(COc3cccc(NC(=O)COc4ccc(F)cc4)c3)nc12 ?
Peg3 imprint: -6%[10.9 µM]; p53ts 39C kill: 7.9µM*; IkB sig inh: inconclusive; p53ts 32C tox: inconclusive

What do the screens show for `COc1ccc(C(=O)O)cc1OC`?
Peg3 imprint: -1%; p53ts 39C kill: -3%; p53ts 32C tox: -18%

What do the screens show for `Cc1cc[c]([Sb]2[O]C([C@H](O)[C@H](O)C(=O)O)[C@@H](CO)[O]2)cc1` (some centres undefined)?
Peg3 imprint: -2%[10.9 µM]

Results for CCn1nc(-c2cccs2)nc2c(=O)n(C)c(=O)nc1-2 ?
FLuc inh: 0%; Peg3 imprint: -94%; p53ts 39C kill: 4µM*; IkB sig inh: inconclusive; p53ts 32C tox: 2µM*

Results for NNCc1cccc(O)c1 ?
FLuc inh: 32µM*; Peg3 imprint: -7%; p53ts 39C kill: -3%; IkB sig inh: -7%; p53ts 32C tox: -5%

Results for O=S(=O)(O)/C(=C\c1ccccc1)c1ccccc1 (tested in a mixture with another compound) ?
FLuc inh: -2%[11.4 µM]; Peg3 imprint: 3%[10.9 µM]; p53ts 39C kill: 8%[9.22 µM]; IkB sig inh: 0%[11.4 µM]; p53ts 32C tox: 2%[9.22 µM]

Results for C[C@H]1C2C=C[C@H]1[C@@H](C(=O)O)[C@@H]2c1c2ccc(=O)c(O)c-2oc2c(O)c(O)ccc12 ?
Peg3 imprint: -15%[10.9 µM]

How did CC1(C)CCC(C)(C)c2c1ccc(O)c2Cc1c(O)ccc2c1C(C)(C)CCC2(C)C do in these assays?
FLuc inh: 4%[11.4 µM]; Peg3 imprint: 6%[10.9 µM]; p53ts 39C kill: inconclusive; IkB sig inh: 6%[11.4 µM]; p53ts 32C tox: inconclusive

How did Cn1cnc2cc(NC(=O)c3ccc(Cl)cc3)ccc21 do in these assays?
FLuc inh: 13µM*; Peg3 imprint: -24%; p53ts 39C kill: inconclusive; IkB sig inh: inconclusive; p53ts 32C tox: inconclusive

How did CC1CC[C@@]2(OC1)OC1C(O)C3C4CC[C@H]5CC(O[C@@H]6O[C@@H](CO)[C@H](OC7OC(CO)C(O)C(OC8OCC(O)C(O)[C@H]8O)[C@@H]7O[C@@H]7OC(CO)[C@H](O)[C@@H](O[C@@H]8OC(CO)C(O)C(O)C8O)C7O)C(O)C6O)C(O)C[C@]5(C)C4CC[C@]3(C)C1C2C (some centres undefined) do in these assays?
Peg3 imprint: -37%; p53ts 39C kill: 6.3µM*; p53ts 32C tox: 6.3µM*

What do the screens show for `Cc1ccc(-c2nc(S(=O)(=O)c3ccccc3)c(SCC(=O)NC3CCCCC3)o2)cc1`?
Peg3 imprint: -10%[10.9 µM]; p53ts 39C kill: 1.6µM*; IkB sig inh: 3%; p53ts 32C tox: -28%

How did CCOC(=O)c1ccc(N2C(=O)c3n[nH]c(-c4cccs4)c3C2c2ccc(Cl)cc2Cl)cc1 (centres undefined) do in these assays?
Peg3 imprint: -14%[10.9 µM]; p53ts 39C kill: inconclusive; IkB sig inh: inconclusive; p53ts 32C tox: inconclusive

Results for CC(C)=CCCC1(C)C=Cc2c(O)c3c(c(CC=C(C)C)c2O1)OC12C(=CC4CC1C(C)(C)OC2(C/C=C(/C)C(=O)O)C4=O)C3=O (centres undefined) ?
Peg3 imprint: -34%; p53ts 39C kill: 6.3µM*; p53ts 32C tox: 4µM*

Results for CC(C)CCCC1(C)C=Cc2c(O)c3c(c(CCC(C)C)c2O1)OC12C(CC4CC1C(C)(C)OC2(CCC(C)C(=O)O)C4O)C3=O (centres undefined) ?
Peg3 imprint: inconclusive; p53ts 39C kill: inconclusive; p53ts 32C tox: 25%

Results for CN(C)[C@@H]1C(=O)C(C(N)=O)=C(O)[C@]2(O)C(=O)C3=C(O)c4c(O)cccc4[C@](C)(O)[C@H]3C[C@@H]12 ?
FLuc inh: -1%[11.4 µM]; Peg3 imprint: 24%[10.9 µM]; p53ts 39C kill: 5%[9.22 µM]; IkB sig inh: 0%[11.4 µM]; p53ts 32C tox: 2%[9.22 µM]

How did CC(C)=CCCC1(C)C=Cc2c(O)c3c(c(CC=C(C)C)c2O1)OC12C(=CC4CC1C(C)(C)OC2(C/C=C(/C)C(=O)O)C4O)C3=O (centres undefined) do in these assays?
Peg3 imprint: -40%; p53ts 39C kill: 5µM*; p53ts 32C tox: 5µM*

Results for O=S(=O)(NCCO)c1cc[c]([Sb])cc1 ?
Peg3 imprint: -5%[10.9 µM]

What do the screens show for `O=C(O)c1cc[c]([Hg][Cl])cc1`?
FLuc inh: 16µM*; Peg3 imprint: -90%; p53ts 39C kill: 1%; IkB sig inh: inconclusive; p53ts 32C tox: -9%
